Measurements reported in PubChem BioAssay (NCATS).
“And” between values parts separate entries of the source, which are not always exact repeats. Equal values may be shown once. Results filed as inconclusive are left out. Some compounds were tested as several samples or in several runs, with calls that do not always agree. The source made the active and inactive calls. Unless noted, calls follow the shape of the dose curve; as a rule, active = well fitted curve in either direction with a large enough effect (not every such curve was filed as active); inconclusive = small, poorly fitted or top-dose-only effect, or another doubt; inactive = flat fitted curve, though single readings scatter.

Test system: not listed separately
Experiment: AP1 Signaling Pathway (AID 357);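 also: ME-180 reporter cells stimulated with EGF at its EC50 level; % is scaled to controls: 0 for no effect and ±100 for the full control effect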
Settings: ME-180 (cervical carcinoma) AP-1-bla reporter, EGF-induced, beta-lactamase ratio, 5 h; at 38 µM (top of the series) unless noted
In short: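 Beta-lactamase reporter under AP-1 response element, ME-180 background. Stimulus: EC50 EGF. Compound exposure 5 h, 37 °C. Detection: CCF4, 2.5 h RT, 460/530 nm. Values: AC50 from titration.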

Structure (SMILES) | activity change, negative = inhibition
Oc1ccc(Cn2cc[nH]c2=S)cc1 | -3.65% (inactive)
CC[N+](CC)(CC)CC(=O)Nc1c(C)cccc1C | 6.05% (inactive)
NC(N)=NC(N)=Nc1ccccc1 | -6.28% (inactive)
Nc1ncnc2c1ncn2C1CCCC1 | -12.9% (inactive)
CCCCCCC/C=C\CCCCCCCCC(=O)O | 12.5% (inactive)
CCN(CC)CCOC(=O)c1cc(Cl)c(N)cc1OC | 11.7% (inactive)
O=c1onc2cnc3ccccc3n12 | -2.81% (inactive)
CNc1cc(NS(=O)(=O)c2ccc(N)cc2)nc(NC)n1 | 4.35% (inactive)
O=C(O)C1=CC(=C(c2ccc(O)c(C(=O)O)c2)c2ccc(O)c(C(=O)O)c2)C=CC1=O | -18.9% (inactive)
NC(=O)CNCCC(c1ccccc1)c1ccccc1 | -7.75% (inactive)
Cc1nc(N=Nc2ccc(S(=O)(=O)O)cc2S(=O)(=O)O)c(COP(=O)(O)O)c(C=O)c1O | -10.9% (inactive)
Cn1c(=O)c2[nH]c(-c3ccc(S(=O)(=O)O)cc3)nc2n(C)c1=O | 8.6% (inactive)
Nc1nc2ccc(Cl)cc2c2nc(-c3ccco3)nn12 | -6.92% (inactive)
CCN(c1nc(N)c(C(=O)N=C(N)N)nc1Cl)C(C)C | 29.9% (inactive)
Nn1nnc2ccccc21 | 1.19% (inactive)
C[C@H](O)C(=O)C1=Nc2c(nc(N)[nH]c2=O)NC1 | 12.2% (inactive)
Cc1nc(N=Nc2ccc(C(=O)O)cc2)c(COP(=O)(O)O)c(C=O)c1O | -5.94% (inactive)
O=c1[nH]c(=O)c2nc3ccccc3nc2[nH]1 | -6.22% (inactive)
CCCCCCCCCCCCCCC[C@H](O)[C@H](N)CO | 5.73% (inactive)

Molecular target: Cytochrome P450 1A2 (Homo sapiens) (UniProt P05177)
Experiment: p450-cyp1a2 (AID 410; calls by dose curve; also: potency is read from the fitted curve at half-maximal effect;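 as to activity change, negative = inhibition: -100% = full effect of reference inhibitor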)
Settings: recombinant CYP1A2, luciferin-ME demethylation, luminescence; series mostly up to 57 µM; activity change, negative = inhibition: at the top concentration
In short: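 Read-out is luminescence from luciferin produced by CYP1A2 demethylation of Luciferin-ME (100uM, at Km). Detection reagent stopped the 60 min NADPH-dependent reaction; signals were normalized to 57 uM furafylline.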

Cytochrome P450 1A2 (Homo sapiens), sequence (P05177 whole entry, looked up): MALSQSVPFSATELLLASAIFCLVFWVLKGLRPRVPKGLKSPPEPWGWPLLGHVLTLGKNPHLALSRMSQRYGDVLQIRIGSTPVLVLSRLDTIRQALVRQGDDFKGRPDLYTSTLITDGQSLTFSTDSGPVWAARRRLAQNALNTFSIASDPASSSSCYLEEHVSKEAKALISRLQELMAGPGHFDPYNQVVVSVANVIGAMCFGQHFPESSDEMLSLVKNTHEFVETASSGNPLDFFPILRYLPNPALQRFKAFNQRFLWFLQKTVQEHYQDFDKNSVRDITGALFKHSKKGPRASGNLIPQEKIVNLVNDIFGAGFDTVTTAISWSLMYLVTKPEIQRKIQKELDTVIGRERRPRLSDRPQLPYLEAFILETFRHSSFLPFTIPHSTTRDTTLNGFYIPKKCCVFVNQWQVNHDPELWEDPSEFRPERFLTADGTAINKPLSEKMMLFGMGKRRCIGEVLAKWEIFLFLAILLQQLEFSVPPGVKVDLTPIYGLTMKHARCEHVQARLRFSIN

Structure (SMILES) | Potency | activity change, negative = inhibition
COc1ccc2c(c1)c(CC(=O)O)c(C)n2C(=O)c1ccccc1 | 12.6 µM (active) | –
O=C(O)Cc1ccc(O)c(O)c1 | – | -11.3% (inactive)
CCC(=O)N1CCN(C(=O)c2ccccc2)CC1 | – | -2.9% (inactive)
Cn1ccnc1 | – | 4.4% (inactive)
CC(N)=O | – | -4.8% (inactive)
CCN(CC)CCCCCCCCOC(=O)c1cc(OC)c(OC)c(OC)c1 | – | -7.4% (inactive)
O=c1[nH]c2ccccc2c2ccccc12 | 0.251 µM (active) | –
[Li+] | – | -2.2% (inactive)
N#Cc1cc2nc(O)c(O)nc2cc1[N+](=O)[O-] | inactive and 39.8 µM (active) | –
COc1ccccc1N1CCN(CCCCN2C(=O)c3ccccc3C2=O)CC1 | inactive | –
Cn1cc(C(=O)OCC2CCN(CCNS(C)(=O)=O)CC2)c2ccccc21 | 12.6 µM (active) and 15.8 µM (active) | –
O=C(O)C1=CCCNC1 | inactive | –
CN[C@H](CC(=O)O)C(=O)O | – | -2.4% (inactive)
O=c1ccc2c(OCCCCc3ccccc3)c3ccoc3cc2o1 | 0.501 µM (active) | –
COc1ccc2c(c1)c(CC(=O)O)c(C)n2Cc1ccc(Cl)cc1 | 31.6 µM (active) | –
COCc1nc2c([nH]1)c(=O)n(C)c(=O)n2CC(C)C | 12.6 µM (active) | –
O=c1onc2n1-c1cc(Br)ccc1OC2 | 0.794 µM (active) | –
O=C(c1ccc2c(c1)OCCO2)N1CCCCC1 | 15.8 µM (active) | –
Oc1ccc(Cn2cc[nH]c2=S)cc1 | 6.31 µM (active) | –

Structure (SMILES) | Potency | activity change, negative = inhibition
CC[N+](CC)(CC)CC(=O)Nc1c(C)cccc1C | inactive and 31.6 µM (active) | –
NC(N)=NC(N)=Nc1ccccc1 | inactive and 31.6 µM (active) | –
Nc1ncnc2c1ncn2C1CCCC1 | 20 µM (active) | –
CCCCCCC/C=C\CCCCCCCCC(=O)O | 31.6 µM (active) | –
CCN(CC)CCOC(=O)c1cc(Cl)c(N)cc1OC | 12.6 µM (active) | –
O=c1onc2cnc3ccccc3n12 | 12.6 µM (active) and 2.51 µM (active) | –
CNc1cc(NS(=O)(=O)c2ccc(N)cc2)nc(NC)n1 | – | -10.1% (inactive)
O=C(O)C1=CC(=C(c2ccc(O)c(C(=O)O)c2)c2ccc(O)c(C(=O)O)c2)C=CC1=O | 10 µM (active) | –
NC(=O)CNCCC(c1ccccc1)c1ccccc1 | – | -4.7% (inactive)
Cc1nc(N=Nc2ccc(S(=O)(=O)O)cc2S(=O)(=O)O)c(COP(=O)(O)O)c(C=O)c1O | inactive | –
Cn1c(=O)c2[nH]c(-c3ccc(S(=O)(=O)O)cc3)nc2n(C)c1=O | – | -17.6% (inactive)
Nc1nc2ccc(Cl)cc2c2nc(-c3ccco3)nn12 | 631 nM (active) and 63.1 nM (active) | –
CCN(c1nc(N)c(C(=O)N=C(N)N)nc1Cl)C(C)C | 2 µM (active) | –
Nn1nnc2ccccc21 | 12.6 µM (active) | –
C[C@H](O)C(=O)C1=Nc2c(nc(N)[nH]c2=O)NC1 | – | -9.3% (inactive)
Cc1nc(N=Nc2ccc(C(=O)O)cc2)c(COP(=O)(O)O)c(C=O)c1O | – | -7% (inactive)
O=c1[nH]c(=O)c2nc3ccccc3nc2[nH]1 | 12.6 µM (active) | –
CCCCCCCCCCCCCCC[C@H](O)[C@H](N)CO | – | -4.8% (inactive)

Test system: not listed separately
Experiment: NFAT Signaling Pathway (AID 444);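 also: carbachol stimulus at about its EC50 of 1 µM final; % is scaled to controls: 0 for no effect and ±100 for the full control effect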
Settings: Jurkat NFAT-bla M1, carbachol, beta-lactamase ratio, 5 h; at 38 µM (top of the series) unless noted
In short: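 Jurkat cells with NFAT-driven β-lactamase reporter and co-expressed M1 receptor, stimulated with carbachol (final 1 uM, ~EC50), compound titration, 5 h at 37 °C. CCF4 loaded 1 h at RT; 460/530 nm ratio gave %activity and AC50.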

Structure (SMILES) | activity change, negative = inhibition
COc1ccc2c(c1)c(CC(=O)O)c(C)n2C(=O)c1ccccc1 | -0.217% (inactive)
O=C(O)Cc1ccc(O)c(O)c1 | 12.7% (inactive)
CCC(=O)N1CCN(C(=O)c2ccccc2)CC1 | 3.73% (inactive)
Cn1ccnc1 | -1.47% (inactive)
CC(N)=O | -6.62% (inactive)
CCN(CC)CCCCCCCCOC(=O)c1cc(OC)c(OC)c(OC)c1 | -83.6% (active)
O=c1[nH]c2ccccc2c2ccccc12 | 8.86% (inactive)
[Li+] | 1.3% (inactive)
N#Cc1cc2nc(O)c(O)nc2cc1[N+](=O)[O-] | 10.2% (inactive)
COc1ccccc1N1CCN(CCCCN2C(=O)c3ccccc3C2=O)CC1 | -20.4% (inactive)
Cn1cc(C(=O)OCC2CCN(CCNS(C)(=O)=O)CC2)c2ccccc21 | -2.1% (inactive)
O=C(O)C1=CCCNC1 | 3.92% (inactive)
CN[C@H](CC(=O)O)C(=O)O | 0.454% (inactive)
O=c1ccc2c(OCCCCc3ccccc3)c3ccoc3cc2o1 | -20.3% (inactive)
COc1ccc2c(c1)c(CC(=O)O)c(C)n2Cc1ccc(Cl)cc1 | -4.65% (inactive)
COc1ccccc1N1CCN(CCCNc2c(C)c(=O)n(C)c(=O)n2C)CC1 | -22.9% (inactive)
COCc1nc2c([nH]1)c(=O)n(C)c(=O)n2CC(C)C | 9.41% (inactive)
O=c1onc2n1-c1cc(Br)ccc1OC2 | 3.41% (inactive)
CCCn1c(=O)c2[nH]c(-c3ccc(S(=O)(=O)O)cc3)nc2n(CCC)c1=O | 13.8% (inactive)
O=C(c1ccc2c(c1)OCCO2)N1CCCCC1 | 5.58% (inactive)

Structure (SMILES) | activity change, negative = inhibition
Oc1ccc(Cn2cc[nH]c2=S)cc1 | 3.63% (inactive)
CC[N+](CC)(CC)CC(=O)Nc1c(C)cccc1C | -27.1% (inactive)
NC(N)=NC(N)=Nc1ccccc1 | 7.27% (inactive)
Nc1ncnc2c1ncn2C1CCCC1 | 11.8% (inactive)
CCCCCCC/C=C\CCCCCCCCC(=O)O | -3.56% (inactive)
CCN(CC)CCOC(=O)c1cc(Cl)c(N)cc1OC | -3.84% (inactive)
O=c1onc2cnc3ccccc3n12 | 1.27% (inactive)
CNc1cc(NS(=O)(=O)c2ccc(N)cc2)nc(NC)n1 | 3.2% (inactive)
O=C(O)C1=CC(=C(c2ccc(O)c(C(=O)O)c2)c2ccc(O)c(C(=O)O)c2)C=CC1=O | 1.98% (inactive)
NC(=O)CNCCC(c1ccccc1)c1ccccc1 | 1.39% (inactive)
Cc1nc(N=Nc2ccc(S(=O)(=O)O)cc2S(=O)(=O)O)c(COP(=O)(O)O)c(C=O)c1O | 2.46% (inactive)
Cn1c(=O)c2[nH]c(-c3ccc(S(=O)(=O)O)cc3)nc2n(C)c1=O | 8.07% (inactive)
Nc1nc2ccc(Cl)cc2c2nc(-c3ccco3)nn12 | 19.6% (inactive)
CCN(c1nc(N)c(C(=O)N=C(N)N)nc1Cl)C(C)C | -3.34% (inactive)
Nn1nnc2ccccc21 | 4.59% (inactive)
C[C@H](O)C(=O)C1=Nc2c(nc(N)[nH]c2=O)NC1 | -2.7% (inactive)
Cc1nc(N=Nc2ccc(C(=O)O)cc2)c(COP(=O)(O)O)c(C=O)c1O | 7.15% (inactive)
O=c1[nH]c(=O)c2nc3ccccc3nc2[nH]1 | 0.27% (inactive)
CCCCCCCCCCCCCCC[C@H](O)[C@H](N)CO | 0.212% (inactive)
